The panel holds about 79,000 compounds, 15% with a hit somewhere; the sample as a whole holds those more often. Unmarked numbers belong to inactive results. Active and inactive are the calls of the source. No stated cut-off is given here; in the data, active means growth inhibition above about 70%; inactive means the rest.
Columns and labels:
[1] = NCI Yeast Anticancer Drug Screen. Data for the wt1 strain (AID 149);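 further: 0% = growth of vehicle-treated wt1 cultures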; details: S. cerevisiae wt1 strain (SPY 50644) growth inhibition, stronger effect = higher value
Summary of the method: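 Yeast wt1 strain exposed to compounds; growth inhibition measured relative to vehicle-treated controls.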

[2] = NCI Yeast Anticancer Drug Screen. Data for the rad50EPP+ strain (AID 151);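 further: 0% = growth of vehicle-treated control cultures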; details: S. cerevisiae rad50 mutant strain, stronger effect = higher value
Summary of the method: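 One strain with a rad50 alteration (rad50EPP+) was compound-treated, its growth then compared to that of vehicle controls.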

[3] = NCI Yeast Anticancer Drug Screen. Data for the mgt1 strain (AID 153); details: S. cerevisiae mgt1 mutant growth inhibition, stronger effect = higher value
Summary of the method: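 After exposure of the mgt1 yeast mutant to compound, growth was measured and reported as inhibition compared with vehicle controls.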

[4] = NCI Yeast Anticancer Drug Screen. Data for the rad50 strain (AID 155);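 further: 0% = growth of vehicle-only cultures of the same strain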; details: S. cerevisiae rad50 strain growth inhibition, stronger effect = higher value
Summary of the method: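 Yeast carrying a defined DNA repair defect were exposed to test compounds, and growth was compared with vehicle-treated controls to give percent inhibition.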

[5] = NCI Yeast Anticancer Drug Screen. Data for the mec2-1 strain (AID 157); details: S. cerevisiae mec2-1 strain, stronger effect = higher value
Summary of the method: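 Test agents were screened against the mec2-1 yeast strain, with defined DNA repair or cell cycle alteration. Growth was scored as inhibition against vehicle-only controls.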

[6] = NCI Yeast Anticancer Drug Screen. Data for the sgs1 mgt1 strain (AID 161);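 further: 0% = growth of cultures given vehicle only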; details: S. cerevisiae sgs1 mgt1 strain, stronger effect = higher value
Summary of the method: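 Genetically altered yeast, compound exposure, growth inhibition relative to vehicle.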

[7] = NCI Yeast Anticancer Drug Screen. Data for the CLN2oe strain (AID 163);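 further: 0% = growth of vehicle-only control cultures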; details: S. cerevisiae CLN2oe strain, stronger effect = higher value
Summary of the method: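 Here, growth inhibition in a cell-cycle-altered yeast strain after compound exposure was quantified against vehicle control growth.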

[8] = NCI Yeast Anticancer Drug Screen. Data for the cln2 rad14 strain (AID 165);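 further: 0% = growth equal to vehicle treated cultures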; details: S. cerevisiae cln2 rad14 strain, stronger effect = higher value
Summary of the method: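 Growth of compound-exposed yeast (cln2 rad14 genotype) measured and expressed as inhibition relative to vehicle.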

[9] = NCI Yeast Anticancer Drug Screen. Data for the bub3 strain (AID 167); details: S. cerevisiae bub3 mutant strain, stronger effect = higher value
Summary of the method: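 Compounds were applied to a genetically altered yeast strain carrying a cell-cycle control defect. Growth inhibition was scored against vehicle-treated controls.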

[10] = NCI Yeast Anticancer Drug Screen. Data for the wt2 strain (AID 169);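 further: 0% = growth of vehicle-treated yeast cultures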; details: S. cerevisiae wt2 strain growth inhibition, stronger effect = higher value
Summary of the method: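 Genetically defined yeast strains from a DNA-repair/cell-cycle panel were used. Compound-exposed yeast growth was measured, and the inhibition was calculated relative to vehicle treatment.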

[11] = NCI Yeast Anticancer Drug Screen. Data for the mlh1 strain (AID 171);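 further: 0% = growth of vehicle-treated control cultures of the same strain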; details: S. cerevisiae mlh1 strain growth inhibition, stronger effect = higher value
Summary of the method: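 Here the genetically defined yeast mutant is grown with each compound, and the extent to which its growth falls below that of vehicle-exposed cells is reported.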

[12] = NCI Yeast Anticancer Drug Screen. Data for the sgs1 strain (AID 173);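 further: 0% = growth of vehicle-only control cultures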; details: S. cerevisiae sgs1 mutant, stronger effect = higher value
Summary of the method: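 Relative growth inhibition, referenced to vehicle, was determined in a yeast strain with a defined alteration affecting DNA damage repair or cell cycle control after compound exposure.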

[13] = NCI Yeast Anticancer Drug Screen. Data for the mlh1 rad18 strain (AID 175); details: S. cerevisiae mlh1 rad18 strain growth inhibition, stronger effect = higher value
Summary of the method: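 In this whole-cell yeast screen, a strain with altered DNA damage repair is challenged with compound, and its growth is measured against matched vehicle-treated controls.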

[14] = NCI Yeast Anticancer Drug Screen. Data for the rad18 strain (AID 177); details: S. cerevisiae rad18 mutant growth inhibition, stronger effect = higher value
Summary of the method: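 Screen uses a yeast strain with a defined lesion in DNA damage repair; compound effect is read as loss of growth compared to untreated vehicle cultures.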

[15] = NCI Yeast Anticancer Drug Screen. Data for the rad14 strain (AID 159);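 further: 0% = growth of vehicle-treated control cultures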; details: S. cerevisiae rad14 strain growth inhibition, stronger effect = higher value
Summary of the method: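 Yeast cells carrying a defined DNA-repair defect were exposed to compounds, and growth inhibition was calculated relative to vehicle-treated control cultures.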

[16] = at 5.0 µM (retest, dose inferred, filed as 0.5)
[17] = at 50.0 µM (retest, dose inferred, filed as 5.0)

`COc1ccc(N=CN(C)C)c(C)c1` showed a growth inhibition ([1]; at 1.2 µM) of -29%, a growth inhibition ([1]; at 3.7 µM) of -29% and a growth inhibition ([1]; at 11.0 µM) of -32%. For the same molecule, the growth inhibition ([1]; at 33.0 µM) was 61%, the growth inhibition ([1]; at 100.0 µM) was 95% (active) and the growth inhibition ([2]; at 1.2 µM) was -9%. The growth inhibition ([2]; at 3.7 µM) was -62%, the growth inhibition ([2]; at 11.0 µM) was -62% and the growth inhibition ([2]; at 33.0 µM) was -34%. The growth inhibition ([2]; at 100.0 µM) was 71% (active), the growth inhibition ([3]; at 1.2 µM) was -40% and the growth inhibition ([3]; at 3.7 µM) was -51%. For the same molecule, the growth inhibition ([3]; at 11.0 µM) was -43%, the growth inhibition ([3]; at 33.0 µM) was 93% (active) and the growth inhibition ([3]; at 100.0 µM) was 95% (active). For the same molecule, the growth inhibition ([4]; at 1.2 µM) was -1%, the growth inhibition ([4]; at 3.7 µM) was 1% and the growth inhibition [4, 16] was 50%. The growth inhibition ([4]; at 11.0 µM) was -19%, the growth inhibition ([4]; at 33.0 µM) was 86% (active) and the growth inhibition [4, 17] was 78% (active). For the same molecule, the growth inhibition ([4]; at 50.0 µM) was 91.5% (active), the growth inhibition ([4]; at 100.0 µM) was 95% (active) and the growth inhibition ([5]; at 1.2 µM) was -44%. For the same molecule, the growth inhibition ([5]; at 3.7 µM) was -70%, the growth inhibition [5, 16] was 46% and the growth inhibition ([5]; at 11.0 µM) was -43%. For the same molecule, the growth inhibition ([5]; at 33.0 µM) was 85% (active), the growth inhibition [5, 17] was 76% (active) and the growth inhibition ([5]; at 50.0 µM) was 94% (active). For the same molecule, the growth inhibition ([5]; at 100.0 µM) was 96% (active), the growth inhibition [6, 16] was -4% and the growth inhibition [6, 17] was 97% (active). For the same molecule, the growth inhibition ([6]; at 50.0 µM) was 93.5% (active), the growth inhibition ([7]; at 1.2 µM) was -28% and the growth inhibition ([7]; at 3.7 µM) was -34%. The growth inhibition ([7]; at 11.0 µM) was -10%, the growth inhibition ([7]; at 33.0 µM) was 84% (active) and the growth inhibition ([7]; at 100.0 µM) was 93% (active). The growth inhibition [8, 16] was 63%, the growth inhibition [8, 17] was 96% (active) and the growth inhibition ([8]; at 50.0 µM) was 92% (active). It also gave a growth inhibition ([9]; at 1.2 µM) of -30%, a growth inhibition ([9]; at 3.7 µM) of -9% and a growth inhibition [9, 16] of 44%. The growth inhibition ([9]; at 11.0 µM) was -28%, the growth inhibition ([9]; at 33.0 µM) was 88% (active) and the growth inhibition [9, 17] was 95% (active). For the same molecule, the growth inhibition ([9]; at 50.0 µM) was 91.9% (active), the growth inhibition ([9]; at 100.0 µM) was 94% (active) and the growth inhibition ([10]; at 1.2 µM) was -26%. The growth inhibition ([10]; at 3.7 µM) was -39%, the growth inhibition ([10]; at 11.0 µM) was -27% and the growth inhibition ([10]; at 33.0 µM) was 87% (active). The growth inhibition ([10]; at 100.0 µM) was 96% (active), the growth inhibition ([11]; at 1.2 µM) was -37% and the growth inhibition ([11]; at 3.7 µM) was -3%. The growth inhibition ([11]; at 11.0 µM) was -16%, the growth inhibition ([11]; at 33.0 µM) was 93% (active) and the growth inhibition ([11]; at 100.0 µM) was 96% (active). The growth inhibition ([12]; at 1.2 µM) was -45%, the growth inhibition ([12]; at 3.7 µM) was -40% and the growth inhibition ([12]; at 11.0 µM) was -59%. The growth inhibition ([12]; at 33.0 µM) was 89% (active), the growth inhibition ([12]; at 100.0 µM) was 95% (active) and the growth inhibition [13, 16] was 44%. The growth inhibition [13, 17] was 72% (active), the growth inhibition ([13]; at 50.0 µM) was 48.4% and the growth inhibition ([14]; at 1.2 µM) was -50%. The growth inhibition ([14]; at 3.7 µM) was -55%, the growth inhibition ([14]; at 11.0 µM) was -8% and the growth inhibition ([14]; at 33.0 µM) was 89% (active). The growth inhibition ([14]; at 100.0 µM) was 93% (active).
With `CNCCCNc1c2ccccc2nc2cccc([N+](=O)[O-])c12` the growth inhibition ([1]; at 1.2 µM) was 2%, the growth inhibition ([1]; at 3.7 µM) was 28% and the growth inhibition ([1]; at 11.0 µM) was 77% (active). The growth inhibition ([1]; at 33.0 µM) was 92% (active), the growth inhibition ([1]; at 100.0 µM) was 97% (active) and the growth inhibition ([2]; at 1.2 µM) was 43%. The growth inhibition ([2]; at 3.7 µM) was 89% (active), the growth inhibition ([2]; at 11.0 µM) was 96% (active) and the growth inhibition ([2]; at 33.0 µM) was 97% (active). For the same molecule, the growth inhibition ([2]; at 100.0 µM) was 98% (active), the growth inhibition ([3]; at 1.2 µM) was 18% and the growth inhibition ([3]; at 3.7 µM) was 42%. For the same molecule, the growth inhibition ([3]; at 11.0 µM) was 72% (active), the growth inhibition ([3]; at 33.0 µM) was 94% (active) and the growth inhibition ([3]; at 100.0 µM) was 97% (active). The growth inhibition ([4]; at 1.2 µM) was 73% (active), the growth inhibition ([4]; at 3.7 µM) was 82% (active) and the growth inhibition [4, 16] was 77% (active). For the same molecule, the growth inhibition ([4]; at 11.0 µM) was 91% (active), the growth inhibition ([4]; at 33.0 µM) was 93% (active) and the growth inhibition [4, 17] was 95% (active). For the same molecule, the growth inhibition ([4]; at 50.0 µM) was 84.8% (active), the growth inhibition ([4]; at 100.0 µM) was 96% (active) and the growth inhibition ([5]; at 1.2 µM) was 41%. For the same molecule, the growth inhibition ([5]; at 3.7 µM) was 87% (active), the growth inhibition [5, 16] was 89% (active) and the growth inhibition ([5]; at 11.0 µM) was 92% (active). For the same molecule, the growth inhibition ([5]; at 33.0 µM) was 95% (active), the growth inhibition [5, 17] was 97% (active) and the growth inhibition ([5]; at 50.0 µM) was 91% (active). The growth inhibition ([5]; at 100.0 µM) was 97% (active), the growth inhibition ([15]; at 1.2 µM) was 84% (active) and the growth inhibition ([15]; at 3.7 µM) was 93% (active). For the same molecule, the growth inhibition ([15]; at 11.0 µM) was 96% (active), the growth inhibition ([15]; at 33.0 µM) was 96% (active) and the growth inhibition ([15]; at 100.0 µM) was 97% (active). For the same molecule, the growth inhibition [6, 16] was 87% (active), the growth inhibition [6, 17] was 96% (active) and the growth inhibition ([6]; at 50.0 µM) was 91.2% (active). The growth inhibition ([7]; at 1.2 µM) was -1%, the growth inhibition ([7]; at 3.7 µM) was 28% and the growth inhibition ([7]; at 11.0 µM) was 80% (active). The growth inhibition ([7]; at 33.0 µM) was 93% (active), the growth inhibition ([7]; at 100.0 µM) was 97% (active) and the growth inhibition [8, 16] was 77% (active). For the same molecule, the growth inhibition [8, 17] was 95% (active), the growth inhibition ([8]; at 50.0 µM) was 91.3% (active) and the growth inhibition ([9]; at 1.2 µM) was -12%. For the same molecule, the growth inhibition ([9]; at 3.7 µM) was 38%, the growth inhibition [9, 16] was 21% and the growth inhibition ([9]; at 11.0 µM) was 92% (active). The growth inhibition ([9]; at 33.0 µM) was 98% (active), the growth inhibition [9, 17] was 96% (active) and the growth inhibition ([9]; at 50.0 µM) was 85.8% (active). The growth inhibition ([9]; at 100.0 µM) was 99% (active), the growth inhibition ([10]; at 1.2 µM) was 2% and the growth inhibition ([10]; at 3.7 µM) was 23%. The growth inhibition ([10]; at 11.0 µM) was 86% (active), the growth inhibition ([10]; at 33.0 µM) was 97% (active) and the growth inhibition ([10]; at 100.0 µM) was 99% (active). For the same molecule, the growth inhibition ([11]; at 1.2 µM) was 18%, the growth inhibition ([11]; at 3.7 µM) was 42% and the growth inhibition ([11]; at 11.0 µM) was 72% (active). For the same molecule, the growth inhibition ([11]; at 33.0 µM) was 94% (active), the growth inhibition ([11]; at 100.0 µM) was 97% (active) and the growth inhibition ([12]; at 1.2 µM) was 67%. The growth inhibition ([12]; at 3.7 µM) was 84% (active), the growth inhibition ([12]; at 11.0 µM) was 92% (active) and the growth inhibition ([12]; at 33.0 µM) was 92% (active). For the same molecule, the growth inhibition ([12]; at 100.0 µM) was 95% (active), the growth inhibition [13, 16] was 88% (active) and the growth inhibition [13, 17] was 96% (active). For the same molecule, the growth inhibition ([13]; at 50.0 µM) was 85.3% (active).

Source: PubChem BioAssay (NCI)
